M1 ag parental – M1 agonist counterscreen hit in parental CHO-K1 cells; actives 0.48% (n = 360,000); AID 602248; activation, % at 3 µM; Fluo-8 calcium fluorescence; scaled to maximal ATP response, vehicle zero; in the data active = activation above about 15%;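 note: untransfected CHO-K1 host cells lacking M1 receptor as counterscreen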
CHO-K1 Ca antag – counter-screen for M1 antagonists: effect in parental CHO-K1 cells | ATP-induced calcium, Fluo-8 fluorescence | inhibition, % at 3 µM | actives 0.6% (n = 360,000) | AID 602250;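 active = inhibition above a per-plate cutoff, the plate's mean sample inhibition plus 3 SD, cut at about 24% in these data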;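 note: 0% = DMSO plus EC80 ATP and 100% = DMSO alone without ATP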
M1 antag – human CHRM1 antagonism. AID 588852. actives 1.3% (n = 360,000). P11229. CHO-K1 hM1, Fluo-8 calcium fluorescence, ACh EC80 antagonist. inhibition, % at 3 µM;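 active = percent inhibition above its own plate's cutoff, namely the mean of that plate's compound wells plus 3 SD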;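 note: peak over basal fluorescence ratio during 140 s after agonist addition; 0% = ACh EC80 plus DMSO and 100% = DMSO alone without agonist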
Target sequence (P11229 whole entry, looked up): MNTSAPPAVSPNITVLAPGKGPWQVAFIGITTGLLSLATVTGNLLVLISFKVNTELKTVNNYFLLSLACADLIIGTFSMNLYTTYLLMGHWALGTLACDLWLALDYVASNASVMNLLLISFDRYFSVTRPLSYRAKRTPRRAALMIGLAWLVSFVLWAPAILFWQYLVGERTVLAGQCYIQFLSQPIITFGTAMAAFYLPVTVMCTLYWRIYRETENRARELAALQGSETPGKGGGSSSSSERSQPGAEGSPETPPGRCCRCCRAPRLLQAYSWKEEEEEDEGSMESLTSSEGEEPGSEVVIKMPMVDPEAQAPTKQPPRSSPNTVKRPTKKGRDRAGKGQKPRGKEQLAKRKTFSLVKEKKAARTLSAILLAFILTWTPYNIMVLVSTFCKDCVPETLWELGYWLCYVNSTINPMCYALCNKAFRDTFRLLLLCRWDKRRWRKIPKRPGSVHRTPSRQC
M1 PAM – potentiates human M1 receptor response to acetylcholine; P11229; CHO-K1 hM1, Fluo-8 calcium fluorescence, ACh EC20; 0% = ACh EC20, 100% = maximal ACh; activation, % at 3 µM; actives 0.088% (n = 360,000); AID 588819; in the data active = activation above about 19%, passing the limit was not always enough
M1 PAM parental – nonselective activator or artifact in parental CHO-K1 calcium assay; AID 602247; activation, % at 3 µM; actives 0.02% (n = 360,000); ATP EC20, Fluo-8 calcium fluorescence; 0% at ATP EC20, 100% at ATP max;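 active = activation above the run cutoff, the mean activation of all test compounds plus 3 SD, cut at about 40% in these data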;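 note: peak over basal fluorescence ratio in a 140 s read after ATP addition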
CHRM1 agonist – activates human CHRM1 receptor; P11229; CHO-K1 hM1, Fluo-8 calcium fluorescence, agonist mode; 0% DMSO, 100% acetylcholine EC100; activation, % at 3 µM; actives 0.33% (n = 360,000); AID 588814;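 active = activation above the run's mean compound activation plus 3 SD, cut at about 16% in these data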;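 note: peak over basal fluorescence ratio within a 140 s kinetic read after compound addition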
* = called active by the depositor. Sampled rows, rich in hits. Any-hit rate of the full collection: about 2.3%.

Results for CCc1nn2c(=O)cc(COC(=O)c3cc(Cl)c(OC)c(OC)c3)nc2s1 ?
M1 ag parental: 1; CHO-K1 Ca antag: -16; M1 antag: 22; M1 PAM: -16; M1 PAM parental: 6; CHRM1 agonist: -7

Results for COc1ccc(-c2ccc(C(=O)N3CCN(C)CC3)c3occc23)c(C)c1 ?
M1 ag parental: 0; CHO-K1 Ca antag: 32*; M1 antag: -12; M1 PAM: 9; M1 PAM parental: -10; CHRM1 agonist: 1

Results for C/C(=N\NC(=S)NC(C)C)c1ccc(Cl)s1 ?
M1 ag parental: 0; CHO-K1 Ca antag: 7; M1 antag: 81*; M1 PAM: -24; M1 PAM parental: -3; CHRM1 agonist: -10

How did O=C(NNC(=O)c1ccccc1F)c1ccc(NS(=O)(=O)c2ccc(F)cc2)cc1 do in these assays?
M1 ag parental: 1; CHO-K1 Ca antag: -17; M1 antag: -5; M1 PAM: 4; M1 PAM parental: 11; CHRM1 agonist: -3

What do the screens show for `COc1ccc(NC(=O)CSc2nnc3n2CCCCC3)cc1`?
M1 ag parental: 2; CHO-K1 Ca antag: -7; M1 antag: -1; M1 PAM: 0; M1 PAM parental: 9; CHRM1 agonist: -7

What do the screens show for `O=C(Nc1ccccc1)Nc1cc(OCC(F)(F)F)cc(OCC(F)(F)F)c1`?
M1 ag parental: 13; CHO-K1 Ca antag: 32*; M1 antag: 25*; M1 PAM: -21; M1 PAM parental: -12; CHRM1 agonist: -1

Results for COc1cccc(C(=O)O)c1OS(=O)(=O)c1ccc(C)cc1 ?
M1 ag parental: 1; CHO-K1 Ca antag: -9; M1 antag: -16; M1 PAM: 9; M1 PAM parental: 5; CHRM1 agonist: -1

How did CN(C(=O)c1ccc(NC(=O)Cc2cccc(NC(=O)C3CCN(C(=O)C4CCCC4)CC3)c2)cc1)C1CCCC1 do in these assays?
M1 ag parental: 0; CHO-K1 Ca antag: -6; M1 antag: -15; M1 PAM: 8; M1 PAM parental: 15; CHRM1 agonist: -5

How did CCOc1ccccc1C1C(C#N)=C(N)Oc2cc(C)n(Cc3ccccn3)c(=O)c21 (stereo unspecified) do in these assays?
M1 ag parental: -1; CHO-K1 Ca antag: 32*; M1 antag: -3; M1 PAM: 10; M1 PAM parental: -7; CHRM1 agonist: -1

How did COc1cccc(CNC(=O)CCCNS(=O)(=O)c2cccs2)c1 do in these assays?
M1 ag parental: 2; CHO-K1 Ca antag: 42*; M1 antag: 2; M1 PAM: -1; M1 PAM parental: -1; CHRM1 agonist: -2

What do the screens show for `Cc1ccc(COc2ccc(CNCCCN3CCCCCC3=O)cc2)cc1`?
M1 ag parental: 5; CHO-K1 Ca antag: -14; M1 antag: 46*; M1 PAM: -33; M1 PAM parental: 11; CHRM1 agonist: -10

Results for Cc1ccccc1-c1nc2ccccc2c(=O)o1 ?
M1 ag parental: -1; CHO-K1 Ca antag: 36*; M1 antag: -19; M1 PAM: 12; M1 PAM parental: -11; CHRM1 agonist: 1

How did CC1CCN(C2=C(NS(=O)(=O)c3ccc(Cl)cc3)C(=O)c3ccccc3C2=O)CC1 do in these assays?
M1 ag parental: 0; CHO-K1 Ca antag: -6; M1 antag: -3; M1 PAM: 4; M1 PAM parental: 21; CHRM1 agonist: -9

How did O=C(C1=C(O)C(=O)N(c2nccs2)C1c1ccccc1)c1cc2ccccc2o1 (stereo unspecified) do in these assays?
M1 ag parental: 24*; CHO-K1 Ca antag: 10; M1 antag: 8; M1 PAM: -8; M1 PAM parental: 3; CHRM1 agonist: 8

How did CCOC(=O)C1=CCN(S(=O)(=O)c2ccccc2Br)C1c1ccc(Cl)c(Cl)c1 (stereo unspecified) do in these assays?
M1 ag parental: 1; CHO-K1 Ca antag: 29*; M1 antag: 13; M1 PAM: -6; M1 PAM parental: 2; CHRM1 agonist: -4

Results for CN1CCCN(C(=O)CC(c2ccccc2)c2ccccc2)CC1 ?
M1 ag parental: 0; CHO-K1 Ca antag: 2; M1 antag: 99*; M1 PAM: -31; M1 PAM parental: 0; CHRM1 agonist: -12

What do the screens show for `O=C(COc1ccc(Br)cc1CNCCc1ccccc1)NCc1ccccc1`?
M1 ag parental: 5; CHO-K1 Ca antag: 1; M1 antag: 36*; M1 PAM: -16; M1 PAM parental: 1; CHRM1 agonist: -3

How did CCCC1(C(=O)OC)NC(c2ccc(OC)c(OC)c2)C2C(=O)N(c3ccc4c(c3)OCO4)C(=O)C21 (stereo unspecified) do in these assays?
M1 ag parental: 0; CHO-K1 Ca antag: 15; M1 antag: 2; M1 PAM: 3; M1 PAM parental: -6; CHRM1 agonist: 1

How did COc1cccc(O)c1CN1CCC(n2nccc2NC(=O)c2ccc3c(c2)OCO3)CC1 do in these assays?
M1 ag parental: 0; CHO-K1 Ca antag: 13; M1 antag: 14; M1 PAM: -3; M1 PAM parental: 6; CHRM1 agonist: -6

What do the screens show for `COc1cc(C2=NOC(C(=O)NCc3cccs3)C2)cc(OC)c1OC` (stereo unspecified)?
M1 ag parental: 2; CHO-K1 Ca antag: 0; M1 antag: -4; M1 PAM: 4; M1 PAM parental: -11; CHRM1 agonist: 1

Results for CCCNc1ncnc2nc[nH]c12 ?
M1 ag parental: 0; CHO-K1 Ca antag: -3; M1 antag: -6; M1 PAM: 6; M1 PAM parental: -9; CHRM1 agonist: -2

How did CCCn1cc(SCC(=O)Nc2cc(C)on2)c2ccccc21 do in these assays?
M1 ag parental: 0; CHO-K1 Ca antag: -8; M1 antag: -25; M1 PAM: 17; M1 PAM parental: 8; CHRM1 agonist: -3

What do the screens show for `C=CCc1ccccc1OCC(O)CN1CCN(c2ccc(C)cc2)CC1` (stereo unspecified)?
M1 ag parental: 0; CHO-K1 Ca antag: -15; M1 antag: 7; M1 PAM: -7; M1 PAM parental: 0; CHRM1 agonist: -2

What do the screens show for `O=C(Cc1ccccc1Cl)c1ccccc1`?
M1 ag parental: 0; CHO-K1 Ca antag: -11; M1 antag: -14; M1 PAM: 32*; M1 PAM parental: -9; CHRM1 agonist: 2

How did COCCN(Cc1ccccc1)C(=O)c1cc(-c2ccc(OC)c(OC)c2)nc2ccccc12 do in these assays?
M1 ag parental: 6; CHO-K1 Ca antag: 15; M1 antag: 16; M1 PAM: 3; M1 PAM parental: -20; CHRM1 agonist: 1

Screens deposited in PubChem by The Scripps Research Institute Molecular Screening Center.
